# Measured values: PubChem BioAssay AID488851 (National Center for Advancing Translational Sciences (NCATS), 2010)
# Results filed as inconclusive are left out. The source made the active and inactive calls. The call rests on the fitted dose curve; in most records, active means well fitted activation curve with a large enough effect; inconclusive means small, poorly fitted or top-dose-only effect; inactive means flat fitted curve, though single readings scatter.
# Molecular target: Lysosomal acid glucosylceramidase (Homo sapiens) (UniProt P04062)
# Assay: qHTS Assay for Inhibitors and Activators of N370S glucocerebrosidase as a Potential Chaperone Treatment of Gaucher Disease: Purified Non-mutant Confirmation for Probe SAR
# Conditions: purified GC, 4MU-beta-glucoside fluorescence, 40 min; series mostly up to 57.5 µM
# From the text: NIH Chemical Genomics Center [NCGC] NIH Molecular Libraries Probe Production Centers Network [MLPCN] MLPCN Grant: MH086442-01 Assay Submitter (PI): Wei Zheng Glucocerebrosidase (GC) catalyzes the hydrolysis of beta-glucocerebroside to glucose and ceramide in lysosomes. Mutations in the glucocerebrosidase gene result in Gaucher disease, an autosomal recessive lysosomal storage disorder. Many of the mutations encountered in patients with Gaucher disease are missense alterations that may cause misfolding, decreased stability and/or mistrafficking of this lysosomal protein. […] These inhibitors include iminosugar analogs and three non-iminosugar inhibitors identified from a previous HTS of 62,000 compounds with the wild type recombinant enzyme. However, the enhancement of enzyme activity by the chaperone action of an enzyme inhibitor must be balanced against the direct inhibition of the enzyme. An enzyme activator could also function as a chaperone by binding to the enzyme and helping to correct its misfolding and mistrafficking. While activators for GC have not yet been identified, they may have better therapeutic potential than inhibitors. Therefore the discovery and development of chemical activators may provide a new strategy for the chaperone therapy. We have optimized a new assay using N370S mutant GC derived from the spleen of a Gaucher patient. […] In addition, the MLPCN compound library has expanded, which increases the chance of finding new and better probes. This assay characterizes compound activity using purified wildtype enzyme instead of mutant enzyme from tissue homogenate. Compound activity differences may be due to the absence of endogenous cofactors found in tissue homogenate as well as inherent differences in enzyme stability and catalytic activity between the N370S and wildtype forms of the protein.
# NCGC Assay Protocol Summary: This is a fluorogenic enzyme assay with 4-methylumbelliferyl-beta-D-glucopyranoside as the substrate and purified wildtype glucocerebrosidase as the enzyme preparation. Upon the hydrolysis of this fluorogenic substrate, the resulting product, […] which can be detected by a standard fluorescence plate reader. Data were normalized to the controls for basal activity (without enzyme) and 100% activity (with enzyme). The AC50 values were determined from concentration-response data modeled with the standard Hill equation. Assay buffer: 50 mM citric acid (titrated with potassium phosphate to pH 5.0), 100 mM potassium chloride, 10 mM sodium chloride, 1 mM magnesium chloride, 0.01% Tween-20. 1536-well assay protocol: (1) Add 2 ul/well of glucocerebrosidase enzyme solution (5 nM final) (2) Add 23 nL compounds in DMSO solution. The final titration was 0.5 nM to 58 uM. (3) Add 2 ul of substrate (1 mM final) (4) Incubate at 37C for 40 min. (5) Add 2 ul stop solution (1M NaOH and 1M Glycine mixture, pH 10) (6) Detect the assay plate in a ViewLux plate reader (PerkinElmer) with Ex=365 nm and Em=440nm. Keywords: Glucocerebrosidase, beta-glucosidase, Gaucher Disease, pharmacological chaperone, chaperone therapy, high throughput screening, glucocerebrosidase inhibitor, MLSMR, MLSCN, NIH Roadmap, qHTS and NCGC
# Sequence of Lysosomal acid glucosylceramidase (Homo sapiens) (P04062 whole entry, looked up): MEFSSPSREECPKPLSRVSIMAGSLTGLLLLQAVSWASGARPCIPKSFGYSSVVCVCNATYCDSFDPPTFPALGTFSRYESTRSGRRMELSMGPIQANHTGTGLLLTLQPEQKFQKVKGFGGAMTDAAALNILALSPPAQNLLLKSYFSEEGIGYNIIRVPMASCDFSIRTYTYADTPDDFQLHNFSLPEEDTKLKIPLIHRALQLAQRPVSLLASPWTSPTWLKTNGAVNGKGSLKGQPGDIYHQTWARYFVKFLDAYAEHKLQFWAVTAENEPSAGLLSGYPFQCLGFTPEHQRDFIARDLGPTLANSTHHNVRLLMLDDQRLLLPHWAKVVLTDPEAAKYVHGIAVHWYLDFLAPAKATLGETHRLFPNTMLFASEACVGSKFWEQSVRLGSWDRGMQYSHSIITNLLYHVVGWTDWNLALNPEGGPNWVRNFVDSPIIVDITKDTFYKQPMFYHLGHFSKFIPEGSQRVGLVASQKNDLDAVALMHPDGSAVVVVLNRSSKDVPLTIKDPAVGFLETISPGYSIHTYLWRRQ
row,Compound,Potency
1,COc1ccc(NC(=O)c2cnn3c(C)cc(C)nc23)cc1Cl,20.6 µM (active)
2,Cc1cc(C)n2ncc(C(=O)NCc3ccco3)c2n1,23.1 µM (active)
3,Cc1cc(C)n2ncc(C(=O)NC3CCC(C(C)(C)C)CC3)c2n1 (stereo unspecified),13 µM (active)
4,Cc1cc(C)n2ncc(C(=O)Nc3ccncc3)c2n1,inactive
5,COc1ccc(NC(=O)c2cnn3c(C)cc(C)nc23)cc1OC,inactive
6,CC(=O)c1ccc(NC(=O)c2cnn3c(C)cc(C)nc23)cc1,inactive
7,CCc1ccc(NC(=O)c2cnn3c(C)cc(C)nc23)cc1,11.6 µM (active)
8,Cc1cc(C)n2ncc(C(=O)Nc3ccc4c(c3)OCO4)c2n1,10.3 µM (active)
9,Cc1cc(C)n2ncc(C(=O)Nc3ccc4c(c3)OCCO4)c2n1,16.3 µM (active)
10,Cc1cc(C)n2ncc(C(=O)Nc3cccc(C#N)c3)c2n1,inactive
11,Cc1cc(C)n2ncc(C(=O)Nc3ccc(C(F)(F)F)cc3)c2n1,6.51 µM (active)
12,Cc1cc(C)n2ncc(C(=O)Nc3ccccc3C)c2n1,13 µM (active)
13,Cc1cc(C)n2ncc(C(=O)NC3CCCCC3)c2n1,11.6 µM (active)
14,Cc1cc(C)n2ncc(C(=O)NCc3ccccc3)c2n1,32.6 µM (active)
15,Cc1cc(C)n2ncc(C(=O)Nc3ccc4c(c3)CCC4)c2n1,10.3 µM (active)
16,COc1ccc(NC(=O)c2cnn3c(C)cc(C)nc23)cc1,16.3 µM (active)

row,Compound,Potency
1,Cc1cc(C)n2ncc(C(=O)NC(C)C)c2n1,41.1 µM (active)
2,CNC(=O)c1cnn2c(C)cc(C)nc12,inactive
3,COc1ccc(NC(=O)c2cnn3c(C)cc(C)nc23)cc1F,13 µM (active)
4,CC(=O)Nc1ccccc1NC(=O)c1cnn2c(C)cc(C)nc12,inactive
5,Cc1ccc(NC(=O)c2cnn3c(C)cc(C)nc23)c(C)c1,20.6 µM (active)
6,Cc1cc(C)n2ncc(C(=O)Nc3ccc(Br)cc3)c2n1,16.3 µM (active)
7,Cc1cc(C)n2ncc(C(=O)N3CCCC3)c2n1,inactive
8,Cc1ccc(NC(=O)c2cnn3c(C)cc(C)nc23)cc1,9.19 µM (active)
9,Cc1cc(C)n2ncc(C(=O)Nc3ccc(S(C)(=O)=O)cc3)c2n1,inactive
10,Cc1cc(C)n2ncc(C(=O)Nc3ccc(C)c(C)c3)c2n1,5.8 µM (active)
11,Cc1cc(C)n2ncc(C(=O)Nc3ccccc3)c2n1,7.3 µM (active)
12,CC(=O)c1cccc(NC(=O)c2cnn3c(C)cc(C)nc23)c1,32.6 µM (active)
13,Cc1cccc(NC(=O)c2cnn3c(C)cc(C)nc23)c1,16.3 µM (active)
14,O=C(Nc1ccccc1Sc1ccccc1)c1cnn2c1NC(=C1CC1)C=C2C(F)F,32.6 µM (active)
15,C#Cc1ccc(NC(=O)c2cnn3c(C)cc(C)nc23)cc1,5.17 µM (active)
